The sample as a whole holds a higher share of hits than the screen did.
Pf Dd2 growth: inhibitors of Plasmodium falciparum Dd2 growth | P. falciparum Dd2 growth, SYBR Green, 72 h | Potency, µM (doses to about 28.9 µM), most hits filed as inhibitors | 120,000 compounds, 4.3% hits | AID 1347417; active = well fitted inhibition curve with a large enough effect; note: nearly all actives have a fitted effect of over 65% in size
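Readout: SYBR Green fluorescence, 485 nm excitation, 535 nm emission, after ~16 h lysis at 37C. Before that, Dd2-infected red cells (2.5% hematocrit) grew 72 h with compound, 29 uM top final concentration.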
A number is an active result; . = inactive.

SMILES	Pf Dd2 growth
O=C(NC1CCOC2(CCOCC2)C1)c1csc(Cc2ccccc2)n1 (stereo not given)	.
Cc1ccc(S(=O)(=O)c2nnn3c2nc(N2CCC(C(N)=O)CC2)c2cc(Cl)ccc23)cc1C	.
COc1ccc(OC)c(CN2CCN(S(=O)(=O)c3ccccc3)CC2)c1	.
c1ccc(CC2=NOC3(CCN(Cc4c[nH]c5ccccc45)CC3)C2)cc1	13µM
CCCS(=O)(=O)NCC(=O)N1CCCCCNC(=O)CC1c1ccccc1 (stereo not given)	.
CC(C)(C)OC(=O)N1CCC(c2c(C(=O)N3CCCCC3)cnn2-c2ccc(F)cc2)CC1	.
CC(=O)N1CC(CO)C2(CCN(Cc3c[nH]c4ccccc34)CC2)C1 (stereo not given)	.
CCc1ccc(NC(=O)CSc2nc(-c3ccc(C)cc3)nc3c2Cc2c(CO)cnc(C)c2O3)cc1	.
COc1ccc(-c2nc3cc(C)ccc3cc2CN2CCCC(CO)C2)cc1OC (stereo not given)	.
Cc1ccc2c(C(=O)NCc3ccc(Cl)nc3)cnn2c1	.
Cc1cc(C2CCCN2C(=O)c2ccn(C)n2)on1 (stereo not given)	.
O=C(CCC1CCN(C(=O)c2ccccc2Cl)CC1)N1CCc2ccccc2C1	.
Cc1ccc(NC(=O)c2cc3c(s2)CN(C2CC2)C3)cc1	10µM
CNC(=O)Nc1ccc(C)n(CC(=O)N2CCN(c3cccc(Cl)c3)CC2)c1=O	.
COc1ccc(NC(=O)c2cnc3c(c2)N(C(=O)Cc2ccc(O)cc2)CCC3)cn1	.
O=C(c1onc2ccccc12)N1CCC2(CCCNC2)C1 (stereo not given)	.
COc1cccc(C(=O)N2CCC(N3C[C@H](O)C[C@H]3C(=O)N3CCc4ccccc43)CC2)c1	2.5µM
CC1CCC(NC(=O)c2ccc3c(c2)N(Cc2ccccc2F)C(=O)c2ccccc2S3=O)CC1 (stereo not given)	10µM
CCc1ccc(OCCCn2c(-c3ccc(Cl)cc3)nc3ccccc3c2=O)cc1	.
CCC1Oc2ccc(NC(=O)Nc3cccc(OC)c3)cc2CN(Cc2ccc3c(c2)OCO3)C1=O (stereo not given)	.
O=C(c1ccc2c(c1)OCO2)N1CCC2(CC1)CC(c1ccccc1)=NO2	.
CCOc1ccc(C(=O)c2cn(Cc3cccc(OC)c3)c3cc4c(cc3c2=O)OCO4)cc1	.
CC(C)c1nccn1CCCNC(=O)c1ccc(-c2cccnc2)nc1	.
CO[C@H]1C(=O)N(C(C)C)[C@H]1C1CCN(S(=O)(=O)c2cccs2)CC1	.
Cc1cccc(N2CCN(C(c3ccc(F)cc3)c3nnc(-c4ccccc4)o3)CC2)c1C (stereo not given)	11.2µM
SMILES	Pf Dd2 growth
CN(Cc1cccc2ccccc12)C1CCCc2ccccc21 (stereo not given)	11µM
COc1cc(CNCCSc2nnnn2C)cc(Cl)c1OCc1ccccc1	.
Cc1noc(-c2ccccc2OC2CCN(S(C)(=O)=O)C2)n1 (stereo not given)	.
CN(Cc1ccccc1CN1CCCC1)C(=O)C1CC2(CCNCC2)CN1C (stereo not given)	.
CC(NC(=O)c1cn(C2CCC(N)CC2)nn1)c1ncnn1C (stereo not given)	.
O=C(Nc1nc2c(s1)CCC2)C1CC(=O)N(c2n[nH]c3cc(Br)ccc23)C1 (stereo not given)	.
COCCNc1ncc(-c2cccc(NC(C)=O)c2)c2c1OCC2	.
Cc1ccc(-c2ccc3nnc(CNC(=O)C4CCCCC4)n3n2)cc1	.
Cc1ccc(-n2cc(-c3ccccc3)c3c(N4CCC(C)CC4)ncnc32)cc1Cl	.
CC(C)c1nnc(NC(=O)C2CC(=O)N(c3n[nH]c4cc(Br)ccc34)C2)s1 (stereo not given)	.
COc1ccc(CNC(=O)c2c(OCC3CC3)cc(=O)n3c2CCOCC3)cc1	.
COc1ccc(C2Cn3cnc(-c4nc(-c5ccc(OC(C)C)cc5)no4)c3CO2)cc1 (stereo not given)	11µM
CCCNC(=O)[C@@H]1Cc2c[nH]c3cccc(c23)[C@H](CC(C)C)N1	.
CC1=C(C(=O)Nc2ccc(C)cc2)C(c2ccccc2Cl)n2nnnc2N1 (stereo not given)	.
CC(C)OCc1cc(CN2CCN(c3cccc(C(F)(F)F)c3)CC2)c(O)c2ncccc12	1.4µM
CCOC(=O)c1c(C)[nH]c(C)c1S(=O)(=O)N1CCCC(C(=O)NCc2ccc(C)cc2)C1 (stereo not given)	.
CCCCN(Cc1ccccc1)Cc1cn[nH]c1-c1ccc(OC)cc1OC	13µM
CC(C)C[C@@H]1N[C@H](C(=O)N2CCC(NC(=O)c3ccccc3)CC2)Cc2c[nH]c3cccc1c23	10µM
CNC(=O)[C@H]1C[C@H](Oc2ccccc2)CN1C(=O)c1cccc(C)c1	.
O=C1Nc2ccccc2CC12CCN(Cc1cccc3ccccc13)CC2	.
Cn1ccnc1-c1ccc(N2CC[C@](C)(O)[C@@H](O)C2)nn1	.
CC(C)(CC(=O)O)CC(=O)N1Cc2[nH]cnc2C[C@H]1c1nc(-c2ccc3ccccc3c2)no1	.
O=C(NCc1ccco1)C1CCc2nc(N3CCN(C(=O)C4CCC4)CC3)sc2C1 (stereo not given)	.
CN(Cc1ccon1)C(=O)C1CC(=O)N(Cc2ccccn2)C1 (stereo not given)	.
CCOc1ccc(N2CC(c3nc4ccccc4n3CCC3CCCCC3)CC2=O)cc1 (stereo not given)	11µM
SMILES	Pf Dd2 growth
Fc1ccc(-c2noc([C@@H]3Cc4nc[nH]c4CN3Cc3cccs3)n2)cc1Cl	10µM
CC(=O)N1CC[C@H](c2nnc(Cc3c[nH]c4ccccc34)o2)C1	.
Cn1cc(CC(=O)N2CCCc3ncc(C(=O)Nc4cccc(Cl)c4)cc32)c2ccccc21	4.5µM
COc1ccccc1-c1ccnc(-c2nnc(C)n2Cc2ccccc2)c1	.
COCC(=O)N[C@@H]1CN(Cc2ccc(Cl)cc2F)C[C@H]1CO	.
OC(c1nc(Nc2ccc(Oc3ccccc3)cc2)n[nH]1)C1CC1 (stereo not given)	.
OC1(CN2CCCCC2)CCN(Cc2cccc(F)c2F)C1 (stereo not given)	.
COc1ccc(C(=O)N2CCc3ccc(C(=O)NCc4ccccc4C)cc32)cc1	.
CN1C(=O)c2cccn2CC1CNC(=O)c1n[nH]c(=O)c2ccccc12 (stereo not given)	.
O=C(Nc1ccccc1F)C(Cc1ccccc1)n1cccc1 (stereo not given)	.
COC(=O)c1ccc(OCC2c3cc(OC)c(OC)cc3CCN2C(=O)c2ccc(F)cc2)cc1 (stereo not given)	11µM
O=C(COc1ccccc1)N1CCC2(CC1)CN(c1ncccn1)CC2CO (stereo not given)	.
CN(Cc1ccccc1)Cc1cc(C[C@@H]2CC[C@H](O)[C@@H](CNCc3ccccc3)O2)no1	1.8µM
COCCNc1ncnc2c1CN(C1CNC1)C(=O)CN2C	.
CCNC(=O)N1CC(N(CC)C2CCOCC2)C1	.
O=C(CSc1nc2cc(C(=O)NC3CCCC3)ccc2c(=O)n1CC1CCCO1)c1ccc(F)cc1 (stereo not given)	.
COc1ccc(C(=O)Nc2ccc(-c3noc([C@@H]4CCCN4Cc4ccc(F)c(F)c4)n3)cn2)cc1	.
Cc1ccc(-c2ccc3nnc(CNC(=O)c4ccco4)n3n2)cc1	.
O=S(=O)(c1ccc2c(c1)OCCO2)N1CCC2(CCNCC2)C1	.
CCN1C(=O)Cc2cc(C(=O)NCCC(C)C)ccc21	.
Cc1ccc(CNC(=O)c2ccc3c(c2)N(Cc2ccccc2)C(=O)c2ccccc2S3(=O)=O)cc1	.
O[C@H]1[C@H](NCc2ccccn2)[C@H]2CO[C@H](O2)[C@@H]1N1CCC(Cc2ccccc2)CC1	.

Screens: PubChem BioAssay, National Center for Advancing Translational Sciences (NCATS)
